A selection: hits, their analogues and other compounds. The true share with any hit is near 9%.
HPGD inh: HPGD (human) dehydrogenase inhibition; purified HPGD, NADH fluorescence kinetic, PGE2 substrate; Potency, µM, inactives show at the highest dose activity change, negative = inhibition, actives largely listed as inhibitors; 4.3% of 150,000 active; AID 894; also: potency is read from the fitted curve at half-maximal effect
Target sequence (P15428 whole entry, looked up): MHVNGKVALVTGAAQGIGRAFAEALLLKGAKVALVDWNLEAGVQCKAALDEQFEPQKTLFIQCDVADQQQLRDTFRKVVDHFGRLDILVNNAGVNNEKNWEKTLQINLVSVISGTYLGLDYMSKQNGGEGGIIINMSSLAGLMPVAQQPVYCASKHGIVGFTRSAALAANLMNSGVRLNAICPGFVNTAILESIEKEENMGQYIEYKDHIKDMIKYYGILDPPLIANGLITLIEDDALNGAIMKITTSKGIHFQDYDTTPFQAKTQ
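NADH formation kinetics: reaction with 30 uM PGE2 and 1 mM NAD+ (final), 20 nM enzyme, Tris-HCl pH 8 with Tween 20, after 15 min compound preincubation at room temperature. Fluorescence change, last versus first of five reads.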
ALDH1A1 inh: inhibitors of human aldehyde dehydrogenase 1A1; AID 1030; Potency, µM (doses to about 75.3 µM), for the others: at the highest dose activity, negative = inhibition, actives largely listed as inhibitors; Purified ALDH1A1, NADH fluorescence, propionaldehyde substrate; P00352; 7.3% of 220,000 active;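 also: potency is read from the fitted curve at half-maximal effect; plate controls were no enzyme wells and a reference inhibitor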
IMPase cell inh: cell-permeable inhibitors of inositol monophosphatase (IMPase). 120,000 tested, under 10 active. inhibition (IP1 accumulation), % at 46.1 µM. CHO-M1 cells, IP1 accumulation, HTRF TR-FRET ratio. P97697; active = well fitted curve in the direction sought with a large enough effect in the signal ratio, not every such curve was filed as active; inconclusive = small, poorly fitted or top-dose-only effect, or a change in a side signal; inactive = no such curve, though single readings can be large or run the other way; the % refers to the signal ratio;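 also: cells stimulated with carbachol in lithium chloride buffer; plate controls were DMSO basal wells for no effect and reference inhibitor wells for full effect; higher means more IMPase inhibition seen as more IP1 and lower FRET ratio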
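Cellular IMPase inhibition is scored as a rise in cytosolic IP1, detected by competitive TR-FRET between d2-labelled IP1 and a europium anti-IP1 antibody. M1-expressing CHO cells were stimulated with carbachol for 30 min at 37C, with lithium (50 mM LiCl) present in the buffer.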
Numbers without * were called inactive; ? = inconclusive; · = no result given; [ ] = another dose, or the depositor's remark. Unless noted, calls follow the shape of the dose curve; as a rule, active = well fitted inhibition curve with a large enough effect (not every such curve was filed as active); inconclusive = small, poorly fitted or top-dose-only effect, or another doubt; inactive = no such curve, though single readings can be large or run the other way. Unless noted, % is scaled to controls: 0 for no effect and ±100 for the full control effect.

SMILES	HPGD inh	ALDH1A1 inh	IMPase cell inh
Cc1ccc(NC(=O)c2ccc(OC(=O)COc3ccc(Cl)c(C)c3)cc2)cc1	-5.2%	-9.2%	?
COc1ccccc1CNC(=O)C1CCC(CNc2c(N3CCOCC3)c(=O)c2=O)CC1 (stereo unspecified)	-17.6%	-3.0%	-0.1
O=C1CC(c2ccccc2)CC(O)=C1C=NCc1ccccc1 (stereo unspecified)	-3.8%	7.8%	6.9
CCN(CC)S(=O)(=O)c1ccc(N2CCCC2)c(NS(=O)(=O)c2ccc(F)cc2)c1	-26.6%	0.631µM*	·
COc1ccc(C)cc1NC(=O)C1CCN(S(=O)(=O)c2cccc3cccnc23)CC1	-10.8%	-7.5%	5.5
CN(Cc1ccccc1)CC(O)COc1ccc(CNCCOc2cccnc2)cc1 (stereo unspecified)	·	7.2%	·
Cc1ccc(N/N=C2/CCCNC2=O)cc1	-14.5%	22.4µM*	-0.3
CCCN=C(C)C1=C(O)c2ccccc2C1=O	-20.8%	?	·
Cc1ccc(CNc2nc3ccc(Cl)cc3n3nnnc23)cc1	·	·	3.0
Nc1nnc(-c2ccc(F)cc2)s1	-17.0%	-9.1%	-0.4
c1ccc(CSc2ccc(-c3cccnc3)nn2)cc1	·	-3.0%	·
CC/C(=N\NC(=O)c1ccc(N(C)C)cc1)c1ccccc1	-18.8%	28.2µM*	·
O=C(c1cnccn1)N1CCc2ccccc2C1	·	11.3%	·
O=C(Nc1cccc(C(F)(F)F)c1)C1CCCN1S(=O)(=O)c1cccc2cccnc12 (stereo unspecified)	1.8%	-0.9%	2.6
CCOC(=O)c1ccc(NS(=O)(=O)c2cc(-c3nnnn3C(C)C)ccc2OC)cc1	-22.1%	2.82µM*	?
CCc1cccc(CC)c1NC(=S)NCCc1ccc(O)c(O)c1	·	22.4µM*	·
CCc1ccccc1NC(=O)c1cnn2c(C(F)(F)F)cc(-c3ccc(OC)c(OC)c3)nc12	·	·	4.5
O=C(NCCc1ccccc1)c1ccc(-c2ccccc2C(F)(F)F)o1	?	25.1µM*	·
CN(C)c1ccc(NC(=O)CN2CCC(N3CCCCC3)CC2)cc1	-5.8%	?	3.6
Cc1ccccc1S(=O)(=O)c1c(C)cc(C)n(C)c1=O	·	-0.4%	·
CC(C=O)Cc1ccc(C(C)(C)C)cc1 (stereo unspecified)	-4.2%	11.3%	·
CCN(CC)S(=O)(=O)c1cccc(NC(=O)COC(=O)/C=C/c2ccco2)c1	-12.6%	25.1µM*	·
Cn1ccnc1SCC(=O)Nc1nc2ccccc2s1	·	-8.0%	·
COC(=O)c1ccc(NC(=O)CN2CCN(c3cccc(Cl)c3)CC2)cc1	-7.7%	-7.2%	-16.1
COC(=O)c1cc(=O)n(Cc2ccc3c(c2)OCO3)c(=Nc2ccccc2)s1	-20.9%	0.631µM*	7.4
SMILES	HPGD inh	ALDH1A1 inh	IMPase cell inh
COc1cccc(CNC(=O)CCC2CCCN(C(=O)C3=CC(=O)CC(C)(C)O3)C2)c1 (stereo unspecified)	·	8.0%	·
COc1cccc(-n2c(SCC(=O)NCCC3=CCCCC3)nc3n[nH]c(C)c3c2=N)c1	-17.0%	20µM*	-1.3
CCOCC(=O)Nc1cccc(C(=O)OCC)c1	-5.3%	?	-5.0
CC(C)=CC(=O)OCC(=O)NC1CCCc2ccccc21 (stereo unspecified)	·	7.6%	·
CC1(C)CC(=O)C(C(C2=C(O)CC(C)(C)CC2=O)c2cccnc2)C(=O)C1 (stereo unspecified)	-6.6%	14.1µM*	-8.5
C/C=C/C(=O)Nc1nnc(-c2ccccc2C)s1	·	7.5%	·
Nc1nnnn1/N=C/c1ccc(N2CCCCC2)c([N+](=O)[O-])c1	-14.3%	0.0708µM*	9.4
CC(C)(C)C1CCC(C(=O)OCC(=O)N2CCN(C(=O)c3ccco3)CC2)CC1 (stereo unspecified)	·	-0.8%	·
Cc1nc2cc(NC(=O)CCS(=O)(=O)c3ccccc3)ccc2s1	3.7%	-2.7%	-9.4
CSc1cccc(NC(=O)CCC(=O)O)c1	-9.3%	1.1%	·
CCc1ccc(/C=C\C(=O)N2CCc3ccccc3C2)cc1	11.2µM*	0.9%	0.1
O=C(/C(N=Nc1cccc(C(F)(F)F)c1)=C(/O)c1cccs1)C(F)(F)F	·	0.1%	·
COc1cc(/C=C/C(=O)OCC(=O)N2CCN(C(=O)c3ccco3)CC2)ccc1O	-18.3%	-14.8%	·
Cc1c(/C=C/C(=O)c2ccc(C(C)C)cc2)cnn1C	·	-2.2%	·
CCC(OC(=O)c1cccs1)C(=O)NCc1ccco1 (stereo unspecified)	-15.2%	22.4µM*	6.3
O=C(NCc1ccco1)c1sc2ccccc2c1Cl	15.8µM*	?	-6.1
CCCCCn1c(=N)n(CC(O)COc2cccc(C)c2)c2ccccc21 (stereo unspecified)	·	·	2.9
Brc1ccc(OCc2nnc(SCC3CCCCC3)o2)cc1	-0.8%	0.3%	5.6
CCOC(=O)Nc1ccc(OCc2nnc3c4ccccc4c(C)nn23)cc1	·	0.0%	·
Cc1cccc(OC(=O)n2c(=S)oc3cc(Cl)ccc32)c1	-19.3%	3.55µM*	4.1
